Screens: PubChem BioAssay, National Center for Advancing Translational Sciences (NCATS)
This is a sample that favours compounds with a hit; in the whole collection about 9.2% have one here.
ELG1 genotoxic = qHTS screen for small molecules that induce genotoxicity in human embryonic kidney (HEK293T) cells expressing luciferase-tagged ELG1; Potency, µM (titrated, usually from 46 µM), without a hit: top-dose activity change, positive = activation, usual class: activators; 1.3% of 330,000 active; AID 504466, 2011; HEK293T ELG1-luciferase reporter, luminescence, 16 h; also: % of control where 0% means no effect; nearly all actives have a fitted effect of over 60% in size
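16 hr compound incubation (37 °C, 5% CO2) of HEK293T cells carrying luciferase-tagged ELG1; luciferase then measured by ONE-Glo luminescence after 30 min at RT.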
Rab9 prom act = qHTS Assay for Rab9 Promoter Activators. Huh7 Rab9 promoter-luciferase reporter, luminescence, 24 h. Potency, µM (highest dose often 9.22 µM), for inactives: at the highest dose activation, negative = inhibition, actives largely listed as activators. 2.8% of 320,000 active. AID 485297, 2010; also: % of control where 0% means no effect; nearly all actives have a fitted effect of over 60% in size
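Rab9 promoter-driven luciferase in stably transfected Huh7 cells; 1500 cells/well rested 2 h, exposed to compound in DMSO for 24 h at 37 °C, 5% CO2. Luminescence read 10 min after adding luciferase reagent at ambient temperature.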
NPC1 promoter act = qHTS Assay for NPC1 Promoter Activators; Huh7 NPC1 promoter luciferase reporter, 24 h; Potency, µM (highest dose often 9.22 µM), for the others: at the highest dose activation, hits mostly activators; 2.4% of 320,000 active; also: % of control where 0% means no effect; nearly all actives have a fitted effect of over 60% in size
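In 1536-well qHTS, Huh7 cells harboring an NPC1 promoter–luciferase construct received compound for 24 h; activation was quantified by luminescence following luciferase reagent addition.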
ELG1 repair inh = qHTS screen for small molecules that inhibit ELG1-dependent DNA repair in human embryonic kidney (HEK293T) cells expressing luciferase-tagged ELG1; HEK293T ELG1-luciferase reporter, luminescence, 16 h; DNA damage induced by 5-fluorouridine; Potency, µM (series often up to 46.1 µM), inactives show at the highest dose activity change, negative = inhibition, usual class: inhibitors; 2.3% of 330,000 active; AID 504467, 2011; also: % is scaled to controls: 0 for no effect and ±100 for the full control effect; nearly all actives have a fitted effect of over 55% in size
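Quantitative HTS, concentration-response format. 2,000 cells/well co-treated with 5-fluorouridine and compound, 16 hr in 5% CO2 at 37 °C; ONE-Glo luminescence read after 30 min.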
SMN2 splice enh = qHTS Assay for Enhancers of SMN2 Splice Variant Expression; HEK293 SMN2-luciferase splicing reporter, luminescence, 30-36 h; Potency, µM (titrated, usually from 46.1 µM), for the others: at the top dose activity change, positive = activation, most hits filed as activators; 2.8% of 210,000 active; AID 1458, 2008; also: % of control where 0% means no effect; nearly all actives have a fitted effect of over 55% in size
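HEK293 cells carry an SMN2 minigene-luciferase reporter in which exon 7 inclusion puts luciferase in frame. Cells were seeded at 2000 cells/well, attached for 10-12 hours, then exposed to compounds for 30-36 hours at 37C before ONE-Glo luminescence.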
FLuc counter = qHTS profiling assay for firefly luciferase inhibitor/activator using purifed enzyme and Km concentrations of substrates (counterscreen for miR-21 project). Potency, µM (doses to about 57.5 µM), without a hit: at the top dose activity change, negative = inhibition, most hits filed as inhibitors. 6.9% of 360,000 active. purified FLuc, Km substrates, luminescence inhibition. Luciferin 4-monooxygenase (Photinus pyralis), P08659;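 also: plate controls were vehicle for no effect and reference inhibitor for full effect; nearly all actives have a fitted effect of over 55% in size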
Target sequence (P08659 whole entry, looked up): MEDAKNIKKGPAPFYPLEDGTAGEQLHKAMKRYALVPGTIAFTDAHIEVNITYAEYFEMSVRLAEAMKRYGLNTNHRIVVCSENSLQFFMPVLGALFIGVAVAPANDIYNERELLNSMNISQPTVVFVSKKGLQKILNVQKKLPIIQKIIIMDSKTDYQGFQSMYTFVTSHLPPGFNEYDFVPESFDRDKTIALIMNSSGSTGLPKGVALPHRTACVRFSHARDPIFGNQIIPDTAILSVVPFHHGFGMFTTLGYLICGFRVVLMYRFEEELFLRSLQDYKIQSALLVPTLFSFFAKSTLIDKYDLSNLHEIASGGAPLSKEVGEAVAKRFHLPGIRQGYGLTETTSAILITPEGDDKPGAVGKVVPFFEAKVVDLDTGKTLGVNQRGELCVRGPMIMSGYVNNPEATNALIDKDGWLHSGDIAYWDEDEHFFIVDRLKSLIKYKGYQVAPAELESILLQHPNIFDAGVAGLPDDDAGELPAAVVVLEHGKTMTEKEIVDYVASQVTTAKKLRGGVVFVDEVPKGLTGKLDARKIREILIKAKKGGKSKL
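Biochemical qHTS of compounds, final roughly 60 µM downward over six points, against 10 nM purified firefly luciferase using Km concentrations of substrates (10 uM D-luciferin, 10 uM ATP) in Tris acetate pH 7.5 buffer; luminescence output.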
* hit, by the source's call. Calls follow the shape of the dose curve; as a rule, active = well fitted curve in the direction sought with a large enough effect; inconclusive = small, poorly fitted or top-dose-only effect, or another doubt; inactive = no such curve, though single readings can be large; an effect the other way counts as inactive or inconclusive. Potency is read from the fitted curve at half-maximal effect.

How did CC/C=C\C/C=C\C/C=C\C/C=C\C/C=C\C/C=C\CCC(=O)NCCO do in these assays?
SMN2 splice enh: 2%

How did CCCn1nnc(NC(=O)c2ccc(Br)cc2)n1 do in these assays?
ELG1 genotoxic: 9.2µM*; Rab9 prom act: 4µM*; NPC1 promoter act: inconclusive; ELG1 repair inh: inconclusive; SMN2 splice enh: 14µM*; FLuc counter: inconclusive

What do the screens show for `CCCn1nc(C(=O)Nc2ccc(S(=O)(=O)Nc3nccs3)cc2)c2ccccc2c1=O`?
ELG1 genotoxic: -1%; Rab9 prom act: -1%; NPC1 promoter act: -2%; ELG1 repair inh: -15%; SMN2 splice enh: 7.9µM*; FLuc counter: -1%

How did CCOc1ccc(CCNC(=O)c2cn(C)c3ccc(S(=O)(=O)N4CCCCCC4)cc3c2=O)cc1OCC do in these assays?
SMN2 splice enh: 3%; FLuc counter: -9%

Results for N#C/C(=C\c1cccs1)c1nc2ccccc2[nH]1 ?
ELG1 genotoxic: inconclusive; Rab9 prom act: inconclusive; NPC1 promoter act: inconclusive; ELG1 repair inh: inconclusive; SMN2 splice enh: 7.9µM*; FLuc counter: 6.7µM*

Results for COc1ccccc1Nc1nc(-c2cccs2)cs1 ?
ELG1 genotoxic: inconclusive; Rab9 prom act: inconclusive; NPC1 promoter act: 13%; ELG1 repair inh: inconclusive; SMN2 splice enh: 11µM*; FLuc counter: 4.8µM*

What do the screens show for `COc1ccc(NC(=O)c2ccccc2NC(=O)C2CCCO2)cc1` (stereo not given)?
ELG1 genotoxic: inconclusive; Rab9 prom act: inconclusive; NPC1 promoter act: 26%; ELG1 repair inh: inconclusive; SMN2 splice enh: 20µM*; FLuc counter: -10%

How did COC(=O)c1ccc(NC(=O)CSc2ccccn2)cc1 do in these assays?
ELG1 genotoxic: inconclusive; Rab9 prom act: 13%; NPC1 promoter act: 2%; ELG1 repair inh: 0%; SMN2 splice enh: -14%; FLuc counter: inconclusive

What do the screens show for `CCN(CC)c1ccc(NC(=O)c2cncc(Br)c2)cc1`?
ELG1 genotoxic: 7%; Rab9 prom act: inconclusive; NPC1 promoter act: inconclusive; ELG1 repair inh: -20%; SMN2 splice enh: inconclusive; FLuc counter: 17µM*

How did COc1ccccc1CN1CC(C(=O)NCc2c(F)ccc(C)c2F)CCC1=O (stereo not given) do in these assays?
ELG1 genotoxic: inconclusive; Rab9 prom act: inconclusive; NPC1 promoter act: inconclusive; ELG1 repair inh: inconclusive; FLuc counter: 30µM*

What do the screens show for `CCCOc1ccc2[nH]c(C(=O)N/N=C/c3cc(OC)c(OC)c(OC)c3)cc2c1`?
ELG1 genotoxic: -6%; Rab9 prom act: 14%; NPC1 promoter act: 11%; ELG1 repair inh: inconclusive; FLuc counter: 13µM*

How did CCc1ccc(/C=C2/SC(=S)N(CCC(=O)NCCCN3CCOCC3)C2=O)cc1 do in these assays?
ELG1 genotoxic: 13%; Rab9 prom act: -7%; NPC1 promoter act: 10%; ELG1 repair inh: 15%; FLuc counter: 5.4µM*

Results for CCCCNc1c(-c2ccc(SC(C)CC)c(OC)c2)nc2ccc(Cl)cn12 (stereo not given) ?
ELG1 genotoxic: -1%; ELG1 repair inh: -14%

What do the screens show for `CC(C)(C)c1ccc(C2CC2C(=O)N/N=C\c2ccc[nH]2)cc1` (stereo not given)?
ELG1 genotoxic: 22%; Rab9 prom act: -60%; NPC1 promoter act: -40%; ELG1 repair inh: inconclusive; FLuc counter: 17µM*

What do the screens show for `Cc1cc2ccccn2c1C(=O)Nc1ccc(Cl)cc1`?
ELG1 genotoxic: inconclusive; Rab9 prom act: inconclusive; NPC1 promoter act: 13%; ELG1 repair inh: inconclusive; SMN2 splice enh: 14%; FLuc counter: inconclusive

What do the screens show for `CSCCC(=O)N1CCC(n2nccc2NC(=O)c2ccc3c(c2)OCO3)CC1`?
ELG1 genotoxic: inconclusive; Rab9 prom act: 4µM*; NPC1 promoter act: 2.8µM*; ELG1 repair inh: inconclusive; FLuc counter: 12µM*

How did CCc1ccc(NC(=O)c2nc3nc(C)cc(C(F)F)n3n2)cc1 do in these assays?
FLuc counter: -17%

How did Clc1ccc(-c2nc3ccccc3nc2-c2ccccc2)cc1 do in these assays?
ELG1 genotoxic: -6%; Rab9 prom act: 1%; NPC1 promoter act: -2%; ELG1 repair inh: 0%; SMN2 splice enh: -30%; FLuc counter: -1%

Results for CCOC(=O)C1=C(COC(=O)c2cc(S(=O)(=O)N(C)C)ccc2C)NC(=O)NC1C (stereo not given) ?
ELG1 genotoxic: -3%; Rab9 prom act: -1%; NPC1 promoter act: -2%; ELG1 repair inh: -1%; FLuc counter: 2%

How did CCc1ccc2oc(-c3cc(NC(=O)c4cccnc4)cc(C)c3O)nc2c1 do in these assays?
SMN2 splice enh: 12%; FLuc counter: 0.85µM*

What do the screens show for `Cc1ccc(NC(=O)CN(C)C(=O)COc2ncnc3ccc(Br)cc23)cc1`?
ELG1 genotoxic: -1%; Rab9 prom act: -4%; NPC1 promoter act: -4%; ELG1 repair inh: 10%; FLuc counter: -2%

How did CC(C)(C)c1ccc(-c2nc(C#N)c(NCc3cccnc3)o2)cc1 do in these assays?
ELG1 genotoxic: inconclusive; Rab9 prom act: inconclusive; NPC1 promoter act: 10%; ELG1 repair inh: 12%; SMN2 splice enh: -18%; FLuc counter: 11µM*

What do the screens show for `Nc1c(C(=O)Nc2ccc3c(c2)OCCO3)nnn1Cc1cccc(F)c1`?
ELG1 genotoxic: inconclusive; Rab9 prom act: 3.2µM*; NPC1 promoter act: 3.5µM*; ELG1 repair inh: inconclusive; FLuc counter: inconclusive

Results for Cc1ccc(-n2c(=O)c3c4c(sc3n(CC(=O)Nc3cccc(Cl)c3)c2=O)CCCCC4)cc1C ?
SMN2 splice enh: -8%; FLuc counter: -5%

How did CN(CCc1ccccc1)C(=O)c1cc(COc2ccc(F)cc2Cl)on1 do in these assays?
ELG1 genotoxic: 10%; Rab9 prom act: 19%; NPC1 promoter act: 2%; ELG1 repair inh: inconclusive; FLuc counter: inconclusive

How did CCc1c(C)nc2c(C)cccc2c1SCCC#N do in these assays?
ELG1 genotoxic: -5%; Rab9 prom act: -13%; NPC1 promoter act: -3%; ELG1 repair inh: -3%; FLuc counter: -3%
